# Arbovirus inh: blocks arbovirus infection; arbovirus infection cell-based antiviral screen; inhibition, % at 10 µM; 200,000 tested, 0.37% active; in the data active = inhibition above about 30%
# Lmaj promast: reduces viability of Leishmania major promastigotes; resazurin fluorescence viability; 200,000 tested, 9% active; AID 1063; inhibition, % at 10 µM; in the data active = inhibition above about 50%;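 also: promastigotes grown with compound for 44 hours at 28 °C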
# WT yeast gro inh: growth inhibition of WT yeast, mitochondrial fusion screen; 190,000 tested, 2.1% active; mitochondrial fusion phenotypic screen, WT strain; inhibition, % at 10 µM; AID 1362; in the data active = inhibition above about 58%; tested in S. cerevisiae
# CHOP inhibitor: inhibitors of CHOP induction in ER stress response; CHO-K1 CHOP-promoter luciferase, tunicamycin-induced, 15-18 h; inhibition, % at 10 µM; 220,000 tested, 3.8% active; AID 2732;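 active = compounds that reduced the stress-induced luciferase reporter signal by more than about 70% of percent inhibition, limit read from the data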;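 also: 0% = tunicamycin plus vehicle and 100% = wells without tunicamycin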
# * hit, by the source's call; x = no result given. In the library only some 12% were active in any assay of this set; here they are far more common.
SMILES,Arbovirus inh,Lmaj promast,WT yeast gro inh,CHOP inhibitor
COc1ccc(C)cc1NC(=O)C1COc2ccccc2O1 (centres undefined),50*,-7,8,18
Cc1ccc2oc(-c3cccc(NC(=O)c4ccc(Br)o4)c3)nc2c1,-8,-1,14,67
CC1=C(C#N)C(c2cn(-c3ccccc3)nc2-c2cccs2)C(C#N)=C(C)N1,-1,66*,-7,32
Cc1nnc(SCc2ccccc2F)n1NCc1cccs1,5,-5,-4,-11
CC1(C)CC(=O)C/C(=N\NC(=O)CCc2ccc(S(=O)(=O)N3CCOCC3)cc2)C1,4,-1,1,8
Clc1ccc(Cc2noc(-c3cccs3)n2)cc1,5,-11,-5,87*
COc1ccccc1CNC(=O)C1CCN(S(=O)(=O)c2ccc3c(c2)OCCCO3)CC1,4,-4,-8,42
CCCCn1c(SCC(=O)Nc2cc(C(F)(F)F)ccc2Cl)nnc1C(CC)N(C)C (centres undefined),6,82*,2,14
O=C(Nc1ccccc1)NC1CCCCNC1=O (centres undefined),x,x,x,-17
Cc1cc(NC(=O)C(=O)c2cn(C)c3ccccc23)no1,-5,8,-10,8
Cc1cc(Nc2cccc(F)c2)nc(NCc2ccccc2)n1,-5,100*,68,71*
CSc1nc2ccc(NS(=O)(=O)c3ccc(Br)s3)cc2s1,x,x,x,4
Cc1cccnc1NC(=O)c1c(O)c2cccc3c2n(c1=O)CCC3,1,-2,-2,80*
CCOC(=O)C1(Cc2ccccc2)CCN(Cc2csc(C(C)=O)c2)CC1,-10,86*,7,-2
COc1ccc(Sc2nc(-c3ccccc3)ncc2C(=O)O)cc1,7,-6,-12,11
Cc1nc(SCc2cccc(Oc3ccccc3)c2)n[nH]1,-1,14,-6,10
CCOC(=O)c1cnc(-n2nc(C)cc2C)nc1Nc1cccc(C(=O)O)c1,-6,-4,7,31
CN1CCN(c2ncnc3c2c(-c2ccccc2)cn3-c2ccc(F)cc2)CC1,-31,58*,19,-3
CC(C)Oc1ccc(C(=O)Nc2ccc(N3CCCC3)cc2)cc1,3,-3,23,73*
COc1ccccc1C(NC(=O)C1CCCCC1)c1c(O)ccc2ccccc12 (centres undefined),9,40,2,56
CCN(CC)CCNC(=O)Cc1nn(Cc2ccccc2)c(=O)c2ccccc12,1,0,-1,13
CN(CCC#N)C(=S)NC(=O)c1ccc(S(=O)(=O)N2CCOCC2)cc1,14,0,-1,-6
Cn1nc(-c2ccc(Cl)cc2)c2cc(C(=O)N3CCN(c4ccccn4)CC3)sc21,6,33,-8,90*
CC(=O)NC(CC(=O)O)c1ccc([N+](=O)[O-])cc1 (centres undefined),x,x,x,-2
CCOC(=O)Cc1csc(NC(=O)c2csc3c2CCCC3)n1,6,7,54,76*
SMILES,Arbovirus inh,Lmaj promast,WT yeast gro inh,CHOP inhibitor
CCOc1ccc(NC(=O)c2cn(CC(C)C)c(=O)c3c2c2ccccc2n3C)cc1,-9,-6,-23,90*
COCc1nc2c([nH]1)c(=O)n(C)c(=O)n2CC(C)C,x,x,x,-5
Oc1c(C=Nc2ccccc2Cl)[nH]c2ccccc12,x,x,x,-13
Cc1onc(-c2ccccc2)c1C(=O)NC(=S)NNC(=O)c1ccccc1O,-28,67*,28,77*
COc1ccc(CSC(=N)N)cc1[N+](=O)[O-],-8,8,-13,-2
CCOC(=O)c1ccc(NC(=O)c2ccc(C)c(S(=O)(=O)N3CCOCC3)c2)cc1,33*,16,-10,37
COc1ccccc1-c1c(C)oc2c(CN3CCN(C)CC3)c(O)ccc2c1=O,-5,90*,-21,12
COc1cc(-n2c(C)nc3cc(C(=O)O)ccc32)cc(OC)c1OC,3,-3,8,16
CC(NC(=S)Nc1c(Br)cccc1OC(F)F)C(C)(C)C (centres undefined),10,60*,13,17
CCC(O)CC(C(=O)NNc1ccccc1)C(=O)NNc1ccccc1 (centres undefined),-24,72*,22,8
CCC(C)Oc1cc(-c2ccnc(Nc3cccc(Cl)c3)n2)ccn1 (centres undefined),x,x,x,93*
O=C(Nc1nnc(-c2ccccc2Cl)s1)C1CCN(S(=O)(=O)c2ccc(Cl)cc2)CC1,-10,-1,-9,7
Cc1cc(C=O)c(C)n1-c1ccc(N2CCOCC2)cc1,-1,-4,3,32
CC(=O)c1cccc(NC(=S)NC(=O)c2cccc(C)c2)c1,2,51*,-1,29
O=c1nc2n(c3ncccc13)CCCCC2,13,-2,3,-6
Cn1c(=N)n(CC(=O)c2cccs2)c2ccccc21,0,-5,11,-15
Cc1cc(=O)c(C(=O)O)nn1-c1ccccc1,0,-5,-38,20
CCNCc1nc2cc(Cl)ccc2c(=O)[nH]1,3,-15,0,1
CCOC(=O)C1=C(C)NC(=O)C1CC(=O)O (centres undefined),-11,-3,11,-56
Cc1cc(=O)oc2cc(NC(=O)C3COc4ccccc4O3)ccc12 (centres undefined),-9,4,11,89*
COc1ccc2[nH]c(=O)c(CN(Cc3ccco3)Cc3nnnn3Cc3ccccc3)cc2c1,2,1,21,25
COc1ccc(CCNc2cc(N3CCN(C(=O)c4ccc(C)cc4)CC3)ccc2[N+](=O)[O-])cc1OC,-1,5,-8,79*
COc1ccc(CCn2c(-c3ccco3)nc3nc4ccccc4nc32)cc1,-3,18,13,2
O=C(Nc1cccc(-n2cnnn2)c1)c1ccco1,-2,95*,3,15
Cc1ccc(N(CC(=O)Nc2ccc(S(=O)(=O)N3CCOCC3)cc2)S(C)(=O)=O)cc1C,-5,7,-3,-14
SMILES,Arbovirus inh,Lmaj promast,WT yeast gro inh,CHOP inhibitor
COc1ccccc1-n1c(SCC(=O)c2ccc(O)cc2O)nc2cc([N+](=O)[O-])ccc21,-30,51*,77*,7
CCN(CC)C(=O)c1ccc(COc2ccccc2Cl)cc1,-16,63*,31,59
O=C(Cn1nnc(-c2ccccc2)n1)NNC(=O)c1ccco1,-8,-5,-9,-10
CCCCCC(=O)NNC(=S)NC(=O)c1ccc([N+](=O)[O-])cc1,9,-4,62*,4
CCOc1cccc2cc(C(=O)N3CCN(C/C=C/c4ccccc4)CC3)c(=O)oc12,-1,96*,-11,-33
COc1cccc(OCCOCCNCCO)c1,-1,9,1,-23
COc1ccc(NS(=O)(=O)c2cccc(NC(=O)c3cnccn3)c2)cc1Br,3,100*,14,6
Cc1ccccc1Nc1ncnc2c1cnn2-c1ccccc1,-12,31,2,73*
COc1ccc2c(c1)CCc1c(C(=O)Nc3ccc(OC)c(OC)c3)noc1-2,5,-7,9,76*
COCCn1cnc2c1c(=O)n(CC(=O)OCC(=O)NCCCc1ccccc1)c(=O)n2Cc1ccccc1,1,51*,-10,16
O=C1/C(=C\c2ccc([N+](=O)[O-])cc2)CCc2ccccc21,-1,4,54,65
CC1=NN(c2ccc(F)cc2)C(=O)C1C(c1cccc(O)c1)c1c(C)[nH]n(-c2ccc(F)cc2)c1=O (centres undefined),9,72*,-6,56

# High-throughput results: PubChem BioAssay, several laboratories
